Source: PubChem BioAssay (several laboratories)
SSB-PriA inh: K. pneumoniae PriA-SSBct interaction inhibition | AID 1272365 | inhibition, % at 33 µM | AlphaScreen SSBct-PriA binding, biotinylated peptide | 430,000 tested, 0.6% active; in the data active = inhibition mostly above about 37%, no sharp cut-off; inactive = mostly below about 20%;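 note: plate controls were negative control peptide for no effect and reference peptide for full effect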
RN4220 kill: kills Staphylococcus aureus RN4220 | inhibition, % (test concentration not listed) | S. aureus RN4220 growth, OD600, 16 h | 330,000 tested, 0.33% active | AID 1259311; in the data active = inhibition above about 85%;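 note: plate controls were untreated cells for no effect and reference antibiotic for full effect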
ugtP null kill: growth inhibition of S. aureus ugtP deletion strain | S. aureus RN4220 ugtP deletion, OD600 growth, 16 h | growth inhibition, % (concentration not given with the values) | 330,000 tested, 0.54% active; in the data active = growth inhibition above about 68%;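 note: plate controls were untreated wells for no effect and antibiotic for full effect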
Active calls of the source: *; . = no result shown; + = active, no number. Sampled rows, rich in hits. Any-hit rate of the full collection: about 1%.

SMILES	SSB-PriA inh	RN4220 kill	ugtP null kill
Cc1noc(C)c1C(=O)N1CC(S(=O)(=O)Cc2ccco2)C1	-4	.	.
O=C(CSc1nnc(-c2ccncc2)n1-c1ccccc1)c1cc([N+](=O)[O-])cs1	17	.	.
CC1=C(SCCC#N)S/C(=C2\SC(C)=C(SCCC#N)S2)S1	54*	-1	-8
CCCCCNC(=O)CN1CCN(c2ccccc2)C1=O	-17	.	.
CCOC(=O)CC(C)(C)C(C)=NNc1ccc([N+](=O)[O-])cc1[N+](=O)[O-]	44*	7	2
CCN(CC)c1ccc(SS(=O)(=O)O)cc1	43*	10	0
CCn1cc(C(=O)O)c(=O)c2cc(F)c(N3CCN(C(=S)NC(=O)c4c(OC)cccc4OC)CC3)cc21	1	98*	100*
CCc1ccc(NC(=O)C(=O)NC[C@H]2CCCN2S(=O)(=O)c2ccc(OC)cc2)cc1	-7	.	.
CCCOc1cc(N)ccc1C(=O)OCCN(CC)CC	4	7	4
COc1ccc2nc(-c3ccc(C)c(NC(=O)c4c(F)cccc4F)c3)cn2n1	-14	.	.
COc1ccccc1N1CCN(S(=O)(=O)c2ccc3c4c(cccc24)C(=O)N3C)CC1	.	1	4
Cn1c(=O)c2[nH]c(CNc3ccc(C(=O)O)cc3)nc2n(C)c1=O	72*	.	.
COc1cccc(CNc2ccc3[nH]c(=O)[nH]c3c2)c1OCc1ccc(F)cc1	3	.	.
COc1ccc([N+](=O)[O-])cc1NC(=O)COc1ccc(Br)cc1C(C)(C)C	0	.	.
O=C(Cc1cccs1)N1Cc2cnc(N3CCOCC3)nc2C1	2	.	.
O=C(NCCn1nc(C(F)(F)F)c2c1CCCC2)c1nc2ccccc2s1	-26	.	.
CCOc1ccc2nc(NC(N)=NS(C)(=O)=O)nc(C)c2c1	-13	.	.
O=C(CSc1ccc2ccccc2n1)Nc1ccccc1F	-14	.	.
CC1=CC(=O)C(C(C)C)=C/C1=C(\c1cc(C(C)C)c(O)cc1C)c1ccccc1S(=O)(=O)O	59*	.	.
CCCCCCCCCCCCCCCCn1cc[n+](C)c1	-14	101*	99*
CC[C@H](C)C=C(C)/C=C/C1=CC2=C(Cl)C(=O)[C@@](C)(OC(C)=O)C(=O)C2=CO1	2	5	-7
COc1ccccc1N1CCN(/N=C/C=C/c2ccccc2[N+](=O)[O-])CC1	+	.	.
COc1ccc(-c2cc(-c3cccs3)nc(SCC(=O)Nc3ccccc3F)c2C#N)cc1OC	-12	.	.
COc1cc(-c2ccc(SC)nn2)cc(OC)c1OC	9	.	.
Cc1ccccc1C=Nn1c(-c2ccccn2)n[nH]c1=S	59*	4	-2
SMILES	SSB-PriA inh	RN4220 kill	ugtP null kill
CN1C(=O)NC(c2cccs2)C2=C1CN(CCO)C2=O (stereo not drawn)	-3	.	.
CCSc1cccc(C(=O)Nc2ccc(OC)cc2[N+](=O)[O-])c1	51*	.	.
COc1cccc(C=NNc2ncc(C(F)(F)F)cc2Cl)c1O	5	100*	99*
O=C(NCCn1nc(-c2ccco2)n(C2CC2)c1=O)C1(c2cccs2)CCCC1	1	.	.
COc1cc(N=C2C(=O)N3c4c(cccc42)C(C)=CC3(C)C)cc(OC)c1	7	6	-2
CCC(C)Nc1nc(-c2c[nH]c3ccccc23)cs1 (stereo not drawn)	37	.	.
O=C(CCc1csc(NC(=O)c2ccccc2)n1)Nc1nccs1	-9	.	.
O=C(COc1ccccc1)Nc1nnc(S(=O)(=O)N2CCCCCC2)s1	95*	4	12
O=C(NCCn1ncc2c(N3CCN(Cc4ccccc4)CC3)ncnc21)c1cccc(Cl)c1	12	.	.
O=C(NCCn1ccc(-c2ccsc2)n1)c1cc(=O)c2ccccc2o1	-1	.	.
O=[N+]([O-])c1ccc(O)c(C=Nc2cccc3ccccc23)c1	11	78	56
O=C(ON=C1CCCCC1c1ccc([N+](=O)[O-])cc1[N+](=O)[O-])c1c(F)cccc1F (stereo not drawn)	15	5	0
CC[n+]1c(C=CN(C)c2ccccc2)oc2ccc(Cl)cc21	.	7	12
COc1ccc(CNC(=O)CCCCn2c(=O)[nH]c3cc(OC)c(OC)cc3c2=O)cc1	-12	.	.
COc1ccc(-c2csc3ncnc(N4CCN(S(=O)(=O)c5ccc(C)cc5)CC4)c23)cc1	0	2	-12
N#Cc1ccc(C(=O)NCCCN2CCOC(c3ccccc3)C2)cc1 (stereo not drawn)	-15	.	.
O=S(=O)(c1ccc(Cl)cc1)c1nc(-c2cccs2)oc1N1CCOCC1	44*	.	.
O=C(c1ccccn1)N1CCN(c2ccc(-c3ccccn3)nn2)CC1	157*	.	.
O=C(Cc1csc(NC(=O)Nc2cccc(Cl)c2)n1)NCCc1c[nH]c2ccccc12	-5	.	.
Oc1ccc(F)c2cccnc12	81*	23	12
CCC(=O)Nc1nnc(S(=O)(=O)N2CCCCCC2)s1	100*	1	9
COc1ccc(C(=O)CN2CCCCC2)cc1	47*	1	6
O=C(CNc1ccccc1)NN=Cc1ccc([N+](=O)[O-])o1	3	35	35
O=C(NN=C1C(=O)c2cccc3cccc1c23)c1ccc(Cl)cc1	-1	97*	92*
CS(=O)(=O)N1CCC(C(=O)NCCCn2ccc3cccnc32)CC1	3	.	.
SMILES	SSB-PriA inh	RN4220 kill	ugtP null kill
COC(=O)c1ccc(NC(=O)COc2coc(CN3c4ccccc4C[C@@H]3C)cc2=O)cc1	-21	.	.
Clc1ccc(COC(Cn2ccnc2)c2ccc(Cl)cc2Cl)cc1 (stereo not drawn)	15	.	.
CCOc1ccc(NC(=O)c2snnc2C)c([N+](=O)[O-])c1	52*	.	.
CSc1ccccc1C(=O)Nc1ccccc1Cc1nc(-c2ccco2)no1	-7	.	.
COc1ccccc1-c1nnc(NC(=O)c2ccc(S(=O)(=O)N(C)Cc3ccccc3)cc2)o1	-9	110*	99*
CC(Cc1ccccc1)[N+]([O-])=Cc1ccc(C(F)(F)F)cc1 (stereo not drawn)	.	4	-5
O=C(NCCCn1ccnc1)C(=O)NCc1ccccc1Cl	85*	.	.
Cc1ccccc1/C=C/C12NC(=O)CN1c1ccccc1C2(C)C (stereo not drawn)	-1	9	-11
COc1ccc(OC)c(NC(=O)CSc2nnc(Cc3cccn3C)n2CCc2ccccc2)c1	33	1	-3
Clc1ccc(-c2cc3ccccc3nc2N2CCCC2)cc1	-10	-3	72
CC(C)=CCCC1=CCC(C=NNC(N)=O)C(C)C1 (stereo not drawn)	-6	1	93*
Cc1noc(C)c1CCC(=O)Nc1cnn(C[C@H]2COc3ccccc3O2)c1	3	.	.
COc1cc(OC)cc(C(=O)NCCc2ccc3c(c2)CCCN3C)c1	59*	.	.
O=C(Nc1cnn(CC2CCOCC2)c1)c1ccc(C(F)(F)F)cc1	-15	.	.
FC(F)(F)c1nc2ccccc2nc1NN=Cc1ccccc1	60*	2	-2
COc1ccc(/C=C\C(=O)Nc2c(C(=O)Nc3ccc(Cl)cc3)oc3ccccc23)cc1OC	-9	.	.
FC(F)(F)c1nc2ccccc2nc1NN=Cc1ccc(Cl)cc1	5	2	-12
CCc1ccnc(C(=O)Nc2nnc(CC)s2)c1	103*	.	.
